According to PubChem BioAssay (NCATS):
Results filed as inconclusive are left out. Activity calls are given as the source filed them. Unless noted, calls come from the whole dose curve.

Key:
[1] = qHTS for Inhibitors of the Functional Ribonucleoprotein Complex (vRNP) of Lassa (LASV) Arenavirus: LASV Primary Screen - GLuc reporter signal (AID 1347082; calls by dose curve; tested in HEK293 reporter line; note: nearly all actives have a fitted effect of over 60% in size)
[2] = qHTS for Inhibitors of the Functional Ribonucleoprotein Complex (vRNP) of Lassa (LASV) Arenavirus: Viability assay - alamar blue signal for LASV Primary Screen (AID 1347083; calls by dose curve; tested in HEK293 reporter line; note: nearly all actives have a fitted effect of over 80% in size)
[3] = qHTS for Inhibitors of the Functional Ribonucleoprotein Complex (vRNP) of Lymphocytic Choriomeningitis Arenaviruses (LCMV): Viability assay - alamar blue signal for LCMV Primary Screen (AID 1347085; calls by dose curve; tested in HEK293 reporter line; note: nearly all actives have a fitted effect of over 80% in size)
[4] = target: Nucleoprotein (Lymphocytic choriomeningitis virus (strain Armstrong)) (UniProt P09992); assay: qHTS for Inhibitors of the Functional Ribonucleoprotein Complex (vRNP) of Lymphocytic Choriomeningitis Arenaviruses (LCMV): LCMV Primary Screen - GLuc reporter signal (AID 1347086); note: nearly all actives have a fitted effect of over 70% in size
% is set by controls: 0 for no effect and ±100 for the full control effect.
Note: series mostly up to about 57 µM.

Sequence of Nucleoprotein (Lymphocytic choriomeningitis virus (strain Armstrong)) (P09992 whole entry, looked up): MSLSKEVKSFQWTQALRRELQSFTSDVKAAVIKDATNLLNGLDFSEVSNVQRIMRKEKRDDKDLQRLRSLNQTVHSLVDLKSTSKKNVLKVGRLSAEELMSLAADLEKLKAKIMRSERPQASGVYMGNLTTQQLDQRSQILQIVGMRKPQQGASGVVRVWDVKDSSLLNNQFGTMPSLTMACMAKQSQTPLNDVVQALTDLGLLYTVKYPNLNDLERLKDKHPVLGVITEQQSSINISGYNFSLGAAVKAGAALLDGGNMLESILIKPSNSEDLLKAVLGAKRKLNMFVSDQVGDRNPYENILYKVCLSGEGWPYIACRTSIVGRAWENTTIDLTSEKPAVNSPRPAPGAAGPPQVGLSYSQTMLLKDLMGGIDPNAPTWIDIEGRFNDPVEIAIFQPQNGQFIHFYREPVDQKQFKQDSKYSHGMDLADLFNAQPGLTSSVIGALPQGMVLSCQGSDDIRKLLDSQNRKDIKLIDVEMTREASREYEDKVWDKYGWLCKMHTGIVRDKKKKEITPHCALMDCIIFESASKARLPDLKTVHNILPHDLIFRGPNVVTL

COC1[C@@H](OC)C[C@H](C)[C@@H](OC)C2=CC(=O)C=C(NC(=O)/C(C)=C/C=C\[C@H](OC)[C@@H](OC(N)=O)/C(C)=C/[C@@H]1C)C2=O (stereo not given in full)
inactive: activity change, negative = inhibition [1] 1.65% [at 5.82 µM] | activity change, negative = reduced viability [2] 7.34% [at 5.82 µM] | activity change, negative = lower viability [3] 15.6% [at 5.82 µM] | activity change, negative = inhibition [4] 12.1% [at 5.82 µM]

CC(C=CC(O)=C1C(=O)CNC1=O)=C[C@@H](C)C1OC2(C)OC(C(=O)C3O[C@@]32C)C1C (stereo not given in full)
inactive: Potency [1] | Potency [2] | Potency [3] | Potency [4]

CCCCCCC(=O)OCC
inactive: Potency [1] | Potency [2] | Potency [3] | Potency [4]

C=C(C)C1Cc2cc3ccc(=O)oc3cc2O1 (stereo not given)
inactive: Potency [1] | Potency [2] | Potency [3] | Potency [4]

CC12CCC3C(CCC4CC(O)CCC43C)C1CC(O)C2 (stereo not given)
inactive: Potency [1] | Potency [2] | Potency [3] | Potency [4]

C/C(=C\COc1ccc2ccc(=O)oc2c1)CC[C@@H](O)C(C)(C)O
inactive: Potency [1] | Potency [2] | Potency [3] | Potency [4]

CC1OC(Oc2ccc3ccc(=O)oc3c2-c2c(O)ccc3cc(Oc4ccc5ccc(=O)oc5c4)c(=O)oc23)C(O)C(O)C1O (stereo not given)
inactive: Potency [1] | Potency [2] | Potency [3] | Potency [4]

c1ccc2c3c([nH]c2c1)C1(CCCCC1)NCC3
inactive: Potency [1] | Potency [2] | Potency [3] | Potency [4]

COc1cc(C)c(C(=O)Oc2cc(C)c(C(=O)O)c(O)c2C)c(OC)c1C
inactive: Potency [1] | Potency [2] | Potency [3] | Potency [4]

COC(=O)C1=CO[C@@H](C)[C@@H]2CN3CC[C@@]4(C(=O)Nc5ccccc54)[C@@H]3C[C@H]12
inactive: Potency [1] | Potency [2] | Potency [3] | Potency [4]

C=C1C[C@H](O[C@@H]2O[C@H](CO)[C@@H](O)[C@H](O)[C@H]2O)[C@@H]2[C@H](OC(=O)[C@H]2C)[C@H]2[C@H](C)[C@@H](O)C[C@@H]12
inactive: Potency [1] | Potency [2] | Potency [3] | Potency [4]

CCOC(=O)/C=C/c1ccccc1
inactive: Potency [1] | Potency [2] | Potency [3] | Potency [4]

COC(=O)Cc1ccccc1
inactive: Potency [1] | Potency [2] | Potency [3] | Potency [4]

O=c1c(O)c(-c2ccccc2O)oc2cc(O)cc(O)c12
inactive: Potency [1] | Potency [2] | Potency [3] | Potency [4]

CC1(C)[C@H](O[C@H]2O[C@H](C(=O)O)[C@@H](O)[C@H](O)[C@H]2O[C@@H]2O[C@H](C(=O)O)[C@@H](O)[C@H](O)[C@H]2O)CC[C@@]2(C)[C@H]1CC[C@]1(C)[C@H]2C(=O)C=C2[C@H]3C[C@@](C)(C(=O)O)CC[C@]3(C)CC[C@]21C
inactive: Potency [1] | Potency [2] | Potency [3] | Potency [4]

CON(C)C(=O)N1N=C(c2cc(F)ccc2F)S[C@]1(CCCN)c1ccccc1
inactive: Potency [1] | Potency [2] | Potency [3] | Potency [4]

C=C[C@](C)(O)CC[C@@H]1[C@@]2(C)CCCC(C)(C)[C@@H]2CC[C@@]1(C)O
inactive: Potency [1] | Potency [2] | Potency [3] | Potency [4]

CCCCCCCCCCCCOC(C)=O
inactive: Potency [1] | Potency [2] | Potency [3] | Potency [4]

Cc1cc(CS(=O)(=O)c2ccccc2)cc(OCc2ccc(CN3CCC[C@H]3CO)cc2)c1
inactive: Potency [1] | Potency [2] | Potency [3] | Potency [4]

NCCCCCN
inactive: Potency [1] | Potency [2] | Potency [3] | Potency [4]

C=C1[C@H]2C[C@H]3[C@H]4N5C[C@]6(C)CCC[C@]47[C@H]([C@H]2O)[C@]3(C[C@]5(O)[C@H]67)[C@@H]1O
inactive: Potency [1] | Potency [2] | Potency [3] | Potency [4]

CCCCc1nc2ccccc2[nH]1
inactive: Potency [1] | Potency [2] | Potency [3] | Potency [4]

CC(C)CNC(=O)/C=C/C=C/c1ccc2c(c1)OCO2
inactive: Potency [1] | Potency [2] | Potency [3] | Potency [4]

O=C1NC(=O)/C(=C/c2ccc3c(c2)OC(F)(F)O3)S1
inactive: Potency [1] | Potency [2] | Potency [3] | Potency [4]

COc1c(OC)c(O)c2c(=O)cc(-c3c(O)cccc3O)oc2c1OC
inactive: Potency [1] | Potency [2] | Potency [3] | Potency [4]

CC1=CCCC(C)(C)C12CCC(C)O2 (stereo not given)
inactive: Potency [1] | Potency [2] | Potency [3] | Potency [4]

CC1(C)C(CO)=CC(=O)C2=C1SCC(=O)N2
inactive: Potency [1] | Potency [2] | Potency [3] | Potency [4]

CC(=O)CCc1ccc(O)cc1
inactive: Potency [1] | Potency [2] | Potency [3] | Potency [4]

O=C(O)c1cccc(C(=O)O)n1
inactive: Potency [1] | Potency [2] | Potency [3] | Potency [4]

O=C(/C=C/c1ccc(O)c(O)c1)c1ccc(O)cc1O
inactive: Potency [1] | Potency [2] | Potency [3] | Potency [4]

Cn1c(=O)c2[nH]c(=O)[nH]c2n(C)c1=O
inactive: Potency [1] | Potency [2] | Potency [3] | Potency [4]

CC(C)CCCC(C)CCO (stereo not given)
inactive: Potency [1] | Potency [2] | Potency [3] | Potency [4]

CN[C@H]1[C@@H](O[C@@H]2[C@H](O[C@@H]3[C@@H](O)[C@@H](O)[C@@H](N=C(N)N)[C@@H](O)[C@@H]3N=C(N)N)O[C@H](C)[C@@]2(O)C=O)O[C@@H](CO)[C@@H](O)[C@H]1O
inactive: Potency [1] | Potency [2] | Potency [3] | Potency [4]

COC1[C@@H](O[C@@H]2O[C@H](C)[C@@H](O[C@H]3C[C@@](C)(O)[C@H](OC(=O)CC(C)C)[C@H](C)O3)[C@H](N(C)C)[C@H]2O)[C@@H](CC=O)C[C@@H](C)[C@@H](O)/C=C/C=C/C[C@@H](C)OC(=O)C[C@H]1OC(C)=O (stereo not given in full)
inactive: Potency [1] | Potency [2] | Potency [3] | Potency [4]

CC(=O)OC1c2c(ccc3ccc(=O)oc23)OC(C)(C)C1OC(=O)CC(C)C (stereo not given)
inactive: Potency [1] | Potency [2] | Potency [3] | Potency [4]

CC(C)(O)[C@H](O)Cc1cc2ccc(=O)oc2cc1O[C@@H]1O[C@H](CO)[C@@H](O)[C@H](O)[C@H]1O
inactive: Potency [1] | Potency [2] | Potency [3] | Potency [4]

O=C(Oc1ccccc1)c1ccccc1C(=O)Oc1ccccc1
inactive: Potency [1] | Potency [2] | Potency [3] | Potency [4]

O=C(/C=C/c1ccc(O)cc1)OC[C@H]1O[C@@H](Oc2c(-c3ccc(O)cc3)oc3cc(O)cc(O)c3c2=O)[C@H](O)[C@@H](O)[C@@H]1O
inactive: Potency [1] | Potency [2] | Potency [3] | Potency [4]

C/C=C(/C)C(=O)O[C@H]1CC(C)=CC(=O)[C@@]2(C)CC[C@@](O)(C(C)C)[C@H]12
inactive: Potency [1] | Potency [2] | Potency [3] | Potency [4]

CCOC(=O)[C@H]1O[C@H]1C(=O)N[C@@H](CC(C)C)C(=O)NCCC(C)C
inactive: Potency [1] | Potency [2] | Potency [3] | Potency [4]

COc1ccc(COC(C)=O)cc1
inactive: Potency [1] | Potency [2] | Potency [3] | Potency [4]

O=C1NC2C(=CC(O)C(O)C2O)c2cc3c(c(O)c21)OCO3 (stereo not given)
inactive: Potency [1] | Potency [2] | Potency [3] | Potency [4]

COc1ccc(/C=C/C(=O)c2c(OC)cc(O)cc2OC)cc1
inactive: Potency [1] | Potency [2] | Potency [3] | Potency [4]

C=C1C[C@H](O)[C@@H]2[C@H](OC(=O)[C@H]2C)[C@H]2[C@H](C)[C@@H](O)C[C@@H]12
inactive: Potency [1] | Potency [2] | Potency [3] | Potency [4]

COc1cc(O)c2c(=O)c3c(O[C@H]4O[C@@H](CO)[C@H](O)[C@@H](O)[C@@H]4O)ccc(O)c3oc2c1
inactive: Potency [1] | Potency [2] | Potency [3] | Potency [4]

OCCNC1CCCc2c1[nH]c1ccc(-c3ccccc3)cc21 (stereo not given)
inactive: Potency [1] | Potency [2] | Potency [3] | Potency [4]

Nc1[nH]c(=O)nc2c1ncn2C1OC(CO)C(O)C1O (stereo not given)
inactive: Potency [1] | Potency [2] | Potency [3] | Potency [4]

C/C=C(/C)C(=O)O[C@@H]([C@H](O)c1cc2ccc(=O)oc2cc1OC)C(C)(C)O[C@@H]1O[C@H](CO)[C@@H](O)[C@H](O)[C@H]1O
inactive: Potency [1] | Potency [2] | Potency [3] | Potency [4]

Cn1c(N2CCCCS2(=O)=O)nc(C(=O)NCc2ccc(F)cc2)c(O)c1=O
inactive: Potency [1] | Potency [2] | Potency [3] | Potency [4]

N[C@H](CSSC[C@@H](N)C(=O)O)C(=O)O
inactive: Potency [1] | Potency [2] | Potency [3] | Potency [4]

COc1c2c(cc(O)c1C(C)=O)OC(C)(C)C=C2
inactive: Potency [1] | Potency [2] | Potency [3] | Potency [4]

CC[C@H](C)/C=C(C)/C=C/C1=CC2=CC(=O)[C@]3(C)OC(=O)[C@@H](C(C)=O)[C@@H]3C2=CO1
inactive: Potency [1] | Potency [2] | Potency [3] | Potency [4]

C/C=C(\C)C(=O)O[C@@H]([C@H](O)c1cc2ccc(=O)oc2cc1OC)C(C)(C)O
inactive: Potency [1] | Potency [2] | Potency [3] | Potency [4]

COc1cc(C(=O)OC2C[C@H]3CC[C@@H](C2)N3)ccc1O (stereo not given in full)
inactive: Potency [1] | Potency [2] | Potency [3] | Potency [4]

O=C(c1ccc(F)cc1)N1CCC[C@H](c2nc(-c3ccc(F)cc3)no2)C1
inactive: Potency [1] | Potency [2] | Potency [3] | Potency [4]

CCCC(=O)C(C)=O
inactive: Potency [1] | Potency [2] | Potency [3] | Potency [4]

C/C=C(\C)C(=O)O[C@H]1CC(C)=C2C(=O)C=C(C)C2[C@@H]2OC(=O)[C@@](C)(OC(=O)C=C(C)C)C21 (stereo not given in full)
inactive: Potency [1] | Potency [2] | Potency [3] | Potency [4]

COC(=O)c1ccc(OC)cc1
inactive: Potency [1] | Potency [2] | Potency [3] | Potency [4]

C[C@]12CCC(=O)C=C1CC[C@@H]1[C@H]2[C@@H](O)C[C@@]2(C)[C@H]1CC[C@]2(O)C(=O)CO
inactive: Potency [1] | Potency [2] | Potency [3] | Potency [4]

COc1c2c(nc3occc13)C(CC=C(C)C)(OC)C(=O)C=C2 (stereo not given)
inactive: Potency [1] | Potency [2] | Potency [3] | Potency [4]
